High-throughput results from PubChem.
CSC inhib = blocks cancer stem cells. cancer stem cell-like cells viability, luminescence. inhibition, % at 7.5 µM. hit rate 1.1% among 300,000; in the data active means inhibition above about 75%; tested in HMLE shEcad cells
Mdm2 MdmX PPI = human Mdm2/MdmX binding inhibition. O15151+Q00987. AID 485346. hit rate 3% among 330,000. SaOS-2 split-luciferase Mdm2/MdmX complementation, luminescence. inhibition, % at 8 µM;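 active means inhibition of at least 50% at 8 µM in the primary screen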
Target sequence (O15151 whole entry, looked up): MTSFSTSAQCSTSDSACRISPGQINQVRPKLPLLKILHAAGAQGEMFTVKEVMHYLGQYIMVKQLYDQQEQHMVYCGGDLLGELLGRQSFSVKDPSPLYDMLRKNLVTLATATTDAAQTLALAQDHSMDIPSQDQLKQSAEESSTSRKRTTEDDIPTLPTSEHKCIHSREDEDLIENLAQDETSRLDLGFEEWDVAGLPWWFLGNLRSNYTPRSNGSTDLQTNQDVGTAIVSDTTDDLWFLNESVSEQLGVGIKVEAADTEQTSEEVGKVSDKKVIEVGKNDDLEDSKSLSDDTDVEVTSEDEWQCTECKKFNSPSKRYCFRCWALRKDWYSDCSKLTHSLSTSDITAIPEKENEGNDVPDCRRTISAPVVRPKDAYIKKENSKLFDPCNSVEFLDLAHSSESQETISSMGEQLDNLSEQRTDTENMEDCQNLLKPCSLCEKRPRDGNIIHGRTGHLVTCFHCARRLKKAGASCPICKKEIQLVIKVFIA
Target sequence (Q00987 whole entry, looked up): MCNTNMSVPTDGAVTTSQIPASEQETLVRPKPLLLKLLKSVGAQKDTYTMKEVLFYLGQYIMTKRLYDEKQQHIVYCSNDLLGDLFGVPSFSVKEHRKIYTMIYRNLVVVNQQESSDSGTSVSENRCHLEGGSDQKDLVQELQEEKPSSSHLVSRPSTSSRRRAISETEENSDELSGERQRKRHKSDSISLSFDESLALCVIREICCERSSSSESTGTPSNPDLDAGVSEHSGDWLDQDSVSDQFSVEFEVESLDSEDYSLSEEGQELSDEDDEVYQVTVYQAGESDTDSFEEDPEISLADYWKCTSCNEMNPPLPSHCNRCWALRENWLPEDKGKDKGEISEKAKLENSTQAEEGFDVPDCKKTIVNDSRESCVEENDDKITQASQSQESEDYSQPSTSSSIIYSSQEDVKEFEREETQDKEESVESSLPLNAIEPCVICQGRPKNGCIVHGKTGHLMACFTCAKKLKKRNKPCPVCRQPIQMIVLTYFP
NR3A LBD binder = modulators (binders) of human NR3A ligand-binding domain | NR3A LBD differential scanning fluorimetry, Tm shift; 0% = protein alone, 100% = glycine-bound protein | Tm shift relative to glycine control, % at 25 µM | hit rate 2.5% among 340,000;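 active means melting temperature shift of at least 10% of the positive control shift, at one fixed dose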
Beta apoptosis = beta cell apoptosis inhibition | INS-1E cytokine-induced death, ATP luminescence, 48 h; percent of positive-control rescue, neutral wells zero | protection from apoptosis, % (no concentration beside the values) | hit rate 0.8% among 300,000;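 active means Every replicate reaches about 75%, or at least half do and their mean reaches it too, limit read from the data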;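 further: 0% = cytokine-treated negative control wells and 100% = positive control rescue; higher means more ATP so stronger rescue from cytokine killing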
Gli-Sufu antag = antagonists of Gli-Sufu signaling | Sufu-KO-LIGHT fibroblasts, Gli luciferase reporter luminescence | inhibition, % at 5 µM | hit rate 0.74% among 340,000 | AID 588413;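 active means inhibition above about 55%, limit read from the data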;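 further: 0% = DMSO-treated cells and 100% = wells with medium but no cells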
MPTP block = inhibitors of mitochondrial permeability transition pore; isolated mouse mitochondria, Ca2+ swelling absorbance, 30 min; inhibition, % at 10 µM; hit rate 1.4% among 360,000; AID 602449;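 active means inhibition of 50% or more, scaled per plate between neutral and stimulator controls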;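 further: 0% = DMSO wells given calcium and 100% = 1 mM EGTA wells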
Mdm2 MdmX conf = confirmation of human Mdm2/MdmX interaction inhibitors; shares compounds with Mdm2 MdmX PPI; Mdm2-MdmX binding, luminescent assay; inhibition, % at 8 µM; hit rate 55% among 10,000; in the data active means inhibition above about 40%
Full FLuc ctr = counter-screen for Mdm2/MdmX inhibitors: full-length luciferase. inhibition, % at 8 µM. SaOS-2 full-length luciferase counterscreen, luminescence. shares compounds with Mdm2 MdmX PPI. AID 504607. hit rate 77% among 6,200;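 active means mean inhibition at 8 µM reaching about 37%, which flags the compound as non-specific, limit read from the data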;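 further: p53-null SaOS-2 cells with luciferase driven by a doxycycline-inducible promoter; compound on cells about two nights before reading with doxycycline added after day one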
* hit, by the source's call; x = no result shown. Only some compounds are listed: those with a hit (about 6.6% of all), similar ones and a draw of the others.

SMILES	CSC inhib	Mdm2 MdmX PPI	NR3A LBD binder	Beta apoptosis	Gli-Sufu antag	MPTP block	Mdm2 MdmX conf	others
C[C@@H]1CN([C@H](C)CO)C(=O)CCCn2nncc2CO[C@H]1CN(C)C	x	x	x	x	x	0	x
C/C(=N\NC1=NCCN1)c1ccc(Cl)cc1	-5	16	1	0	4	1	x
O=C(CCCn1c(=O)oc2ccccc21)NNC(=O)COc1ccc(F)cc1	-13	-5	3	-8	2	-2	x
O=C(Nc1ccccc1C(=O)Nc1nnc(C(F)(F)F)s1)c1ccccc1	195*	97*	4	12	76*	1	97*	Full FLuc ctr=20
Cc1ccc(Cn2cc(CN(C)C3CN(Cc4cn(Cc5ccc(C)cc5)nn4)S(=O)(=O)C3)nn2)cc1 (stereo unspecified)	x	x	x	x	x	0	x
Cc1cccc(NC(=S)/N=C(\N)Nc2nc(C)c3ccc(C)cc3n2)c1	3	59*	-28	3	-3	0	37	Full FLuc ctr=54*
Cc1cc(C)c2cccc(N)c2n1	2	-13	1	17	-2	-1	x
CCc1ccc(/C=N/NC(=O)c2cc(-c3ccncc3)nc3ccccc23)s1	2	52*	-12	x	22	0	62*	Full FLuc ctr=80*
CCCCCCCCNCCS(=O)(=O)NCc1ccccc1	x	x	-1	x	20	3	x
Cc1ccccc1NC(=S)NC1CCCC1	-21	8	1	-1	-14	1	x
Cc1cc(C)cc(-c2nnc(SCC(=O)c3c(N)n(C4CC4)c(=O)[nH]c3=O)o2)c1	x	54*	-1	x	0	-1	14
Cc1cccc2sc(NNC(=O)c3ccc(S(=O)(=O)N4CC(C)CC(C)C4)cc3)nc12 (stereo unspecified)	118*	88*	5	110*	0	28	87*	Full FLuc ctr=55*
CCCN1CC=C2C(C#N)=C(N)C(C#N)(C#N)C(c3cccc(OC)c3OC)C2C1 (stereo unspecified)	-16	7	-2	-2	-3	1	x
O=C(c1cccnc1)N1CCCC(Nc2ccc(F)cc2)C1 (stereo unspecified)	-3	9	-2	-4	-3	0	x
O=C1NC(Cc2ccccc2)c2nc3cc(F)ccc3c(=O)n2-c2cc(Cl)ccc21 (stereo unspecified)	-19	16	x	2	x	x	x
OC[C@H]1O[C@@H](c2nc(-c3ccc4[nH]ccc4c3)no2)[C@H](O)[C@@H](O)[C@H]1O	x	x	x	x	x	0	x
COC(=O)CCC/C=C1\SC[C@@H](NC(=O)c2ccccc2)C1NC(C)=O (stereo partly specified)	x	9	0	-2	-2	0	x
CCN(C(=O)CSc1nnc(-c2ccc(F)cc2)n1C)C1CCS(=O)(=O)C1 (stereo unspecified)	x	4	-1	-15	8	0	x
Cc1ccc(S(=O)(=O)NCc2ccccc2)cc1C(=O)NCC1CCCO1 (stereo unspecified)	-13	10	4	x	-11	1	x
CCc1nccn1CCC(=O)N1CCCC(N2CCN(c3cccc(Cl)c3)CC2)C1 (stereo unspecified)	25	-13	0	-3	28	-1	x
O=C1N/C(=C/c2cccn2-c2ccccc2)C(=O)N1Cc1ccc(F)cc1	-3	10	-7	-7	3	3	x
COc1ccc(-c2nn(-c3ccccc3)cc2C(=O)N2CCN(S(=O)(=O)c3cccc(F)c3)CC2)cc1	x	34	1	6	7	-1	x
COc1ccc(NC(=O)CN2C(=O)C(c3ccccc3)=NC23CCCCCC3)cc1	-16	29	-3	7	11	1	x
CCn1c(=O)c(C(=O)NCCCO)c(O)c2ccccc21	5	79*	-1	-11	28	1	41*	Full FLuc ctr=58*
COc1ccc(-c2cc(C(F)(F)F)nc(S(C)(=O)=O)n2)cc1	96*	101*	1	-31	-8	0	80*	Full FLuc ctr=53*
SMILES	CSC inhib	Mdm2 MdmX PPI	NR3A LBD binder	Beta apoptosis	Gli-Sufu antag	MPTP block	Mdm2 MdmX conf	others
CC1=C(C(=O)OCCc2ccccc2)C(c2ccsc2)NC(=O)N1C (stereo unspecified)	-15	17	0	-1	3	12	x
Cc1cccc(NC(=O)CSc2nnc(-c3cc(C)n(-c4ccccc4)c3C)o2)c1C	45	22	-5	-5	23	-5	x
N/C(Cc1ccc([N+](=O)[O-])cc1)=N\OC(=O)c1ccc2ccccc2c1	1	88*	-2	0	4	0	40	Full FLuc ctr=61*
CN1CCS/C1=C/C=C1/SC(=S)N(Cc2ccccc2)C1=O	73	x	-3	-2	-16	2	x
COc1cc(OC)c(NC(=O)C(=O)CC(=O)c2ccc(C)cc2C)cc1Cl	27	51*	-3	-9	-8	5	29	Full FLuc ctr=81*
O=C(CN1C(=O)C2CCCCC2C1=O)Nc1cc(C(F)(F)F)ccc1N1CCCC1 (stereo unspecified)	-3	15	0	-4	-8	0	x
Cc1ccc(C(=O)N/N=C/c2c(O)ccc3ccccc23)cn1	81*	75*	-8	x	35	1	82*	Full FLuc ctr=27
Cc1cccc(C)c1NC(=O)CN(C)C(=O)CSC(=S)N1CCCC1	4	17	0	-4	-3	-2	x
CC(C)(C)OC(=O)CNC(=O)c1[nH]cnc1C(=O)Nc1ccc(CNC(=O)OC(C)(C)C)cc1	33	63*	-15	7	8	1	54*	Full FLuc ctr=74*
O=S(=O)(CCSc1nc2ccccc2o1)c1nc2ccccc2s1	46	83*	-2	-3	7	5	72*	Full FLuc ctr=36
Cc1ccc(Nc2nnc(SCc3nc4ccccc4c(=O)[nH]3)s2)cc1	-4	66*	5	58	3	4	40*	Full FLuc ctr=17
Cc1ccc(C)c(Sc2ccc(NC(=O)CCl)cc2)c1	14	67*	-9	1	-10	x	30
CC1=C(C(=O)N2CCOCC2)CC(CC(=O)NCCCN(C)C)C(=O)N1Cc1ccc(F)cc1 (stereo unspecified)	x	x	x	x	x	0	x
COc1ccc(C(=O)Nc2ccc(C)cn2)c(OC)c1	3	68*	0	x	-7	2	67*	Full FLuc ctr=85*
CC(C)(C)Nc1nc(N2CCCC2)nc(N2CCCC2)n1	21	55*	0	38	-42	4	37
C=CCn1c(NCCc2ccccc2)nc2c1c(=O)n(C)c(=O)n2C	-4	23	6	23	4	46	x
N#CC1(Nc2ccc([N+](=O)[O-])cc2)CCCC1	x	x	2	x	-5	-3	x
O=C(c1cccc(S(=O)(=O)NCc2ccccc2)c1)N1CCN(c2cccc(C(F)(F)F)c2)CC1	41	62*	2	7	6	-1	70*	Full FLuc ctr=55*
Cc1ccc2ccc(C(Nc3ccccc3)c3ccc(Cl)cc3)c(O)c2n1 (stereo unspecified)	x	x	x	x	x	4	x
